Test results taken from PubChem BioAssay (NCI).
Compounds without any hit were thinned out: in the full panel of roughly 83,000, 20% have a hit.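 Treatment: one concentration, 48 hours, 96-well format. Scoring: percent growth, with anything below 10 considered active.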 Unmarked numbers belong to inactive results. Active and inactive are the calls of the source.

How the values were obtained:
Assay in all cases: NCI-60 one-dose screen, 48 h (100 = growth as untreated, 0 = no growth, -100 = all killed)
NCI-H23 lung = conditions: 10 µM unless noted
786-0 renal = conditions: 10 µM unless noted
DU-145 prostate = conditions: 10 µM unless noted
MDA-MB-231 breast = conditions: 10 µM unless noted
SF-268 CNS = conditions: 10 µM unless noted
SF-539 CNS = conditions: 10 µM unless noted
M14 melanoma = conditions: 10 µM unless noted
HCT-15 colon = conditions: 10 µM
UACC-62 melanoma = conditions: 10 µM unless noted
LOX IMVI melanoma = conditions: 10 µM unless noted
SK-MEL-28 melanoma = conditions: 10 µM unless noted
ACHN renal = conditions: 10 µM unless noted
OVCAR-5 ovarian = conditions: 10 µM unless noted
OVCAR-3 ovarian = conditions: 10 µM unless noted
NCI/ADR-RES ovarian = conditions: 10 µM unless noted
MDA-MB-435 melanoma = conditions: 10 µM unless noted
SW-620 colon = conditions: 10 µM unless noted
MCF7 breast = conditions: 10 µM unless noted
KM12 colon = conditions: 10 µM unless noted
T-47D breast = conditions: 10 µM unless noted

Structure (SMILES) | growth (NCI-H23 lung) | growth (786-0 renal) | growth (DU-145 prostate) | growth (MDA-MB-231 breast) | growth (SF-268 CNS) | growth (SF-539 CNS) | growth (M14 melanoma) | growth (HCT-15 colon) | growth (UACC-62 melanoma) | growth (LOX IMVI melanoma) | growth (SK-MEL-28 melanoma) | growth (ACHN renal) | growth (OVCAR-5 ovarian) | growth (OVCAR-3 ovarian) | growth (NCI/ADR-RES ovarian) | growth (MDA-MB-435 melanoma) | growth (SW-620 colon) | growth (MCF7 breast) | growth (KM12 colon) [%] | growth (T-47D breast)
Cc1ccc2oc(=O)c3c(c2c1)OC(N)=C(C#N)C3c1ccco1 (stereo unspecified) | 98.3% | 102% | 103% | 103% | 101% | 101% | 99.8% | 103% | 95.9% | 96.8% | 113% | 101% | 102% | 104% | 102% | 105% | 101% | 93.8% | 98.9 | –
O=C(/C=C/c1ccccc1)N[C@@H](CO)Cc1cnc[nH]1 | 113% | 103% | 114% | 98.9% | 101% | 95.6% | 105% | 98.6% | 110% | 97.2% | 99.4% | 96.4% | 98.3% | 112% | 98% | 113% | 106% | 98.7% | 105 | 104%
O=C(NCc1ccc([N+](=O)[O-])cc1)Nc1ccc(S(=O)(=O)F)cc1 | 81.3% | 80.1% | 102% | 80.4% | 89.9% | 88.3% | 93.5% | 87.1% | 65.1% | 92.9% | 96% | 90.1% | 83.9% | 87% | 78.3% | 92.8% | 91.8% | 83.7% | 84.2 | 57%
COc1ccc(C2SCC(=O)Nc3c2c(C)nn3-c2nc3ccc(C)cc3s2)cc1O (stereo unspecified) | 55.3% | 58.4% | 73.5% | 36% | 44.8% | 31% | – | 23.9% | 40.2% | 36.9% | 51.1% | 44.2% | 67.2% | 5.66% (active) | 17.3% | -25.5% (active) | 28.1% | 15.4% | 16.2 | –
OB([O][Hg][c]1ccccc1)[O][Hg][c]1ccccc1 | -56.2% (active) | -76.6% (active) | -73.5% (active) | -69.8% (active) | -51.2% (active) | -87.7% (active) | -80.9% (active) | -70.3% (active) | -99.1% (active) | -29.2% (active) | -83.2% (active) | -95.6% (active) | -64% (active) | -89.6% (active) | -18.2% (active) | -84% (active) | -48.9% (active) | -39.4% (active) | 14.7 | -42.4% (active)
CC(=O)N(C)C1=Nc2ccc(Cl)cc2C(c2ccccc2)=[N+]([O-])C1 | 101% | 110% | 115% | 109% | 105% | 104% | 114% | 108% | 93.7% | 95.4% | 124% | 98.7% | 102% | 117% | 111% | 111% | 107% | 104% | 107 | 94.9%
O=C1c2ccccc2C(=O)N1[N+](=O)[O-] | 95.3% | 100% | 106% | 101% | 104% | 108% | 105% | 110% | 96.1% | 91.6% | 112% | 111% | 112% | 106% | 97.9% | 110% | 103% | 92.5% | 101 | –
C=CCN1C(=O)C(CC)(CCC(C)C)C(=O)NC1=S (stereo unspecified) | 105% | 97.7% | 105% | 108% | 109% | 111% | 107% | 105% | 92.2% | 109% | 104% | 110% | 112% | 113% | 106% | 101% | 104% | 107% | 108 | 113%
